1 compound from PubChem BioAssay AID2713 (National Center for Advancing Translational Sciences (NCATS), 2010) can be followed below.

This experiment in a line: qHTS Multiplex Assay to Identify Dual Action Probes in a Cell Model of Huntington: Cytotoxicity in HTT Striatal Cells. To be noted: STHdhQ111/111 striatal cells, serum-free, ATP luminescence, 24 h. The text has this: NIH Chemical Genomics Center [NCGC] NIH Molecular Libraries Probe Production centers Network [MLPCN] MLPCN Grant: MH084839-01A1 Assay Submitter (PI): Wei Zheng NCGC Assay Overview: Huntington's disease is a neurodegenerative disorder caused by a trinucleotide repeat expansion in Exon 1 of the Huntingtin gene. The CAG trinucleotide encodes glutamine and polyglutamine expansions cause cell death in selective areas of the brain. Huntington polyglutamine repeats have the tendency to form aggregates which are observable in later stages of the disease. The exact nature of the aggregates, whether toxic, protective, or insignificant, is unclear. A stable PC12 cell line containing a gene fusion of Exon 1 of the Huntingtin gene linked to GFP under the control of the inducible ecdysone promoter were used as the cell-based model of Huntington Disease for high throughput screening. Exon 1 of the Huntingtin gene contained an expansion of 103 polyglutamines (Q103) which, when expressed, caused cell death and distinct, bright GFP aggregates. The amount of cell death and the size and intensity of GFP aggregates increased over time and induction level. The cell death were quantified with a measurement of ATP content in the cells. A maximal 40-50% of cell death was observed when the Huntington gene was induced in this cell line. We optimized this assay in a homogeneous 1536 well format. A quantitative high throughput screen (qHTS) was conducted on the PC12 cells which were induced to express the toxic fusion construct. Small molecules which prevented cell death were identified by using a luminescent ATP quantification method (Perkin Elmer's ATPlite). This assay examines influence on cytotoxicity induced by serum deprivation in normal and Huntington striatal cells.
Freshlay passaged STHdhQ7/7 cells and mutant STHdhQ111/111 Huntington striatal cells were plated at a density of 20,000 cells/well in complete media and allowed to recover overnight at 33C. The next day, media was replaced with serum containing media or serum free media containing the compound. After 24 hours of incubation at 33 C, cells were assayed for ATP content using the Cell Titer-GLO ATP assay from Promega (cat # G7571). ATP/Toxicity Assay in Serum Free Media (SFM) (96 well plate format) 1. Plate 20,000 cells/well and incubate the cells in complete (w/serum) media overnight 2. Remove media, wash twice with PBS and add the SFM w/ or w/o the compound 3. Incubate at 33C; cells can be incubated at 39C for a more dramatic effect 4. ATP measurements after […] treatment, per kit protocol

Values joined by “and” are separate entries in the source; they are usually repeats but may differ in a detail not shown here. Equal values may be shown once. Results filed as inconclusive are left out. Active and inactive are the calls of the source.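 How the source made its calls: active means compounds raising survival of Huntington mutant striatal cells while barely changing normal control cells; inconclusive means compounds that make cell death worse; inactive means the rest.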

For the compound `Cn1nnnc1Sc1ncnc2scc(-c3ccccc3)c12`, the viability change (measured here: Q7/7 cells, at 30 µM) was 33% and 26%; the viability change (measured here: Q7/7 cells, at 60 µM) is 21% and 15%; the viability change (measured here: Q111/111 cells, at 60 µM) is 191% and 196%; the viability change (at 30 µM) is 231% (active) and 240% (active); the viability change (measured here: Q7/7 cells, FBS, at 30 µM) was 9% and 8%; the viability change (measured here: Q7/7 cells, FBS, at 60 µM) was 7% and 5%. Also, the viability change (measured here: Q111/111 cells, FBS, at 30 µM) is 18% and 16%; the viability change (measured here: Q111/111 cells, FBS, at 60 µM) was 9% and 8%.
